# Test results reported in the supplement of paper PMC6555819.
# Key:
# Experiment in all cases: PBM binding z-score (relative to random genomic background probes); higher = stronger binding; sequences stand for … in GC…GCGATTGACAGCGTAGAATGAAGG
# [1] = test system: FXR:RXRa (NR concentration 270 nM, RXRa partner concentration 90 nM)
# How it was run: (§1)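 For binding z-scores, the reference was random background probes on custom Agilent 4×180K protein-binding microarrays. These arrays were incubated 1 h with ligand-free nuclear receptor dimers in PBS pH 7.4, 2% milk, 0.02% Triton X-100, 1 mM DTT, 0.2 mg/mL BSA and 0.4 mg/ml salmon testes DNA. Fluorescence was scanned after antibody detection of each partner (one per run) and regression-normalized.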
# [2] = test system: LXRa:RXRa (NR concentration 270 nM, RXRa partner concentration 90 nM)
# How it was run: as §1
# [3] = test system: LXRa homodimer (NR concentration 270 nM)
# How it was run: as §1
# [4] = test system: LXRb:RXRa (NR concentration 270 nM, RXRa partner concentration 90 nM)
# How it was run: as §1
# [5] = test system: LXRb homodimer (NR concentration 270 nM)
# How it was run: as §1
# [6] = test system: PPARa:RXRa (NR concentration 270 nM, RXRa partner concentration 90 nM)
# How it was run: as §1
# [7] = test system: PPARg:RXRa (NR concentration 180 nM, RXRa partner concentration 90 nM)
# How it was run: as §1
# [8] = test system: PPARg:RXRa 270nM:90nM, anti-RXR (NR concentration 270 nM, RXRa partner concentration 90 nM)
# How it was run: as §1
# [9] = test system: PPARg:RXRa 30nM:10nM, anti-RXR (NR concentration 30 nM, RXRa partner concentration 10 nM)
# How it was run: as §1
# [10] = test system: PPARg:RXRa 90nM:30nM, anti-RXR (NR concentration 90 nM, RXRa partner concentration 30 nM)
# How it was run: as §1
# [11] = test system: PPARg:RXRa DBDmut IVT, anti-RXR (DBD mutation: RXRa K156A/R161A, NR concentration 270 nM, RXRa partner concentration 90 nM)
# How it was run: as §1
# [12] = test system: PPARg:RXRa IVT, anti-PPARg (NR concentration 270 nM, RXRa partner concentration 90 nM)
# How it was run: as §1
# [13] = test system: PPARg DBDmut:RXRa IVT, anti-PPARg (DBD mutation: PPARg1 K132A/R137A, NR concentration 270 nM, RXRa partner concentration 90 nM)
# How it was run: as §1
# [14] = test system: PPARg DBDmut IVT, anti-PPARg (DBD mutation: PPARg1 K132A/R137A, NR concentration 270 nM)
# How it was run: as §1
# [15] = test system: PPARg homodimer (NR concentration 180 nM)
# How it was run: as §1
# [16] = test system: PXR:RXRa (NR concentration 270 nM, RXRa partner concentration 90 nM)
# How it was run: as §1
# [17] = test system: PXR homodimer (NR concentration 270 nM)
# How it was run: as §1
# [18] = test system: RARa:RXR (NR concentration 270 nM, RXRa partner concentration 90 nM)
# How it was run: as §1
# [19] = test system: RARa homodimer (NR concentration 270 nM)
# How it was run: as §1
# [20] = test system: RARb:RXRa (NR concentration 270 nM, RXRa partner concentration 90 nM)
# How it was run: as §1
Sequence,PBM binding z-score [1],PBM binding z-score [2],PBM binding z-score [3],PBM binding z-score [4],PBM binding z-score [5],PBM binding z-score [6],PBM binding z-score [7],PBM binding z-score [8],PBM binding z-score [9],PBM binding z-score [10],PBM binding z-score [11],PBM binding z-score [12],PBM binding z-score [13],PBM binding z-score [14],PBM binding z-score [15],PBM binding z-score [16],PBM binding z-score [17],PBM binding z-score [18],PBM binding z-score [19],PBM binding z-score [20]
GCTAGCAGGCCATTTGGCTCACTCAATGACGGGC,-0.798,-0.75,-0.83,-1.31,-1.31,-0.645,0.277,-0.576,-0.918,-0.656,0.892,-0.288,-1.29,-1.19,-1.62,-1.01,-0.87,-0.778,-0.899,-0.0959
CCTATTAGTTGACCAGAAGGGCAACCGAAGCTCG,0.545,0.559,0.36,0.332,0.735,0.431,0.395,0.467,-0.116,0.177,0.319,0.518,-0.0786,0.481,1.64,0.463,0.906,0.452,2.07,1.61
TCTTGTCGATCAACAGGAGGTTAAGAAAGATCGA,0.21,0.937,0.145,0.977,-0.356,1.11,-0.231,0.969,1.86,1.64,0.771,0.105,-0.14,-0.175,-0.727,0.727,-0.0541,0.726,0.067,0.397
TCGAGTAGGTTAGTCGGCGCATTCAGCCAACATA,-0.102,-0.169,-0.745,-0.439,-1.53,0.0972,-0.358,0.362,0.699,0.562,1.73,0.854,-1.61,-1.56,-0.687,-0.463,-0.787,-0.68,-0.479,-0.141
ATCTGTAGGTAAGACTCAGTTCAGTGAAGAACGC,0.0473,0.226,0.296,0.0254,-0.0598,0.0967,0.00745,0.0947,-0.305,-0.0173,1.14,0.619,1.11,1.11,0.0779,1.18,1.28,0.421,0.498,0.161
CCGACTGGGGCAAGGTTATCATAACGCACAGCCA,0.246,0.372,-0.203,0.586,-1.17,1.56,2.69,3.04,0.861,2.36,3.18,3.27,-0.411,-0.512,0.593,0.253,-0.27,0.986,-0.0927,1.5
TATACAGGCTCAAAGGCCAGAGTACGAATGTCGA,-0.0411,0.0342,-0.184,-0.265,-0.0867,0.221,1.03,1.75,0.77,1.4,-0.518,0.865,0.383,0.281,-0.146,-0.262,-0.323,-0.258,0.14,0.95
GCGACTGGGGCATCAGCCGGTTACCATAACTTAA,-0.764,-0.553,-0.599,-0.35,-1.65,0.18,0.552,0.636,-0.73,-0.0776,3.39,2.34,-1.15,-1.34,-0.348,-0.89,-0.327,-0.651,-1.07,0.332
ACAGACAGGTCATGAAGGTAACTCAGGCTATCAT,5.65,4.39,0.927,3.31,0.862,4.77,3.76,3.6,1.23,2.19,1.59,2.7,1.81,1.12,1.73,2.95,0.934,3.74,0.881,3.9
TCGAGTAGGTTAGTCGGGGGATTCAGCCAACATA,0.552,0.506,-0.00348,2.06,6.46,1.13,0.0949,1.49,1.26,1.28,2.61,3.13,3.86,5.11,0.49,0.855,0.0667,0.615,0.264,0.779
ACAATGAGGTTATTAAGATCAGGGAATTGCGGTC,1.54,1.7,0.283,1.26,0.952,2.42,1.45,1.7,0.622,1.3,2.08,2.07,1.27,1.25,0.869,1.58,1.15,1.49,1.12,1.74
CCAGACAGGTGAGAAGGTATCTCAGCCTCGATTA,-0.148,-0.116,0.0657,-0.418,-0.551,0.0664,0.278,-0.0698,-0.296,-0.148,0.865,0.119,-1.02,-0.0601,0.414,-0.407,0.0596,0.185,0.147,0.303
GGAACGAGGGCAAGTTGAAAGCAGAGTTTGATGG,0.833,0.231,-0.173,0.237,-0.789,1.94,1.02,1.12,0.000931,0.87,3.88,2.91,-0.0232,-0.635,0.201,0.652,0.377,0.519,-0.328,2.53
TCATATTGGTAAAAGGTGAAAGTCGGTGTGGTAA,1.65,1.92,0.474,2.06,0.291,3.73,3.98,5.67,5.38,6.18,2.97,2.77,1.12,2.43,2.62,1.43,0.68,2.1,2.36,2.01
